Hits are enriched below; roughly 1.5% of the tested compounds scored in any of these assays.
PLK1 kinase inh: PLK1 (human) kinase inhibition | recombinant PLK1 kinase, TR-FRET peptide phosphorylation | inhibition, % at 10 µM | P53350 | 97,000 tested, 0.53% active;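 active = inhibition of 50% or more in the single-concentration screen; inactive = inhibition below 50%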;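 note: 0% = DMSO max control and 100% = H-89 dihydrochloride min control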
Plk1 PBD FP: Plk1 (human) PBD binding inhibition; Plk1 PBD phosphopeptide binding, fluorescence polarization; inhibition, %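 (tested at about 20 µM)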; 97,000 tested, 0.13% active; AID 693; in the data active = inhibition above about 34%, passing the limit was not always enough
PKA inh: PKA (human) kinase inhibition. inhibition, % at 6 µM. P17612. 65,000 tested, 0.1% active. AID 524. PKA Kemptide phosphorylation, Kinase-Glo ATP luminescence;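 active = inhibition above the screen-wide mean inhibition plus 3 SD, cut at about 21% in these data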
JNK3 blocker: blocks human JNK3 kinase activity | P53779 | purified JNK3 kinase activity, HTS | inhibition, % at 8 µM | 60,000 tested, 0.61% active | AID 746; in the data active = inhibition above about 17%;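 note: 0% = DMSO and 100% = reference inhibitor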
Target sequence (P53779 whole entry, looked up): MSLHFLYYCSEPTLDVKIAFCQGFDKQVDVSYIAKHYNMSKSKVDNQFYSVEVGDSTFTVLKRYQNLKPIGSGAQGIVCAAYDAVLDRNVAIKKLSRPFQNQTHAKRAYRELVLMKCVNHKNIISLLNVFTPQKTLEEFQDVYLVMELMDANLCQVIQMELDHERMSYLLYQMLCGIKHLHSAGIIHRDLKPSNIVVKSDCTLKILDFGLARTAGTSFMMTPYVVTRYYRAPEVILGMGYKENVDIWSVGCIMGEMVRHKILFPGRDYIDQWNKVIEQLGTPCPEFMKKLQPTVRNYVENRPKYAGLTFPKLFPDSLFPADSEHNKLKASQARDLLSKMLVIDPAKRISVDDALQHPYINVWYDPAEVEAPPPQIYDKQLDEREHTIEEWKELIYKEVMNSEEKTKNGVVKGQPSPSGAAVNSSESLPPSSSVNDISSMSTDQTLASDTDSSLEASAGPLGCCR
FAK blocker: FAK (human) kinase inhibition; inhibition, %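 (tested at 7 µM)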; AID 727; Q05397; biochemical FAK kinase activity assay; 97,000 tested, 0.84% active; in the data active = inhibition above about 19%;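 note: 0% = DMSO and 100% = reference compound high control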
ROCK2 inh: inhibitors of human Rho kinase 2; AID 604; O75116; 60,000 tested, 0.35% active; inhibition, % at 6 µM; purified ROCK2, Kinase-Glo ATP depletion luminescence;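 active = inhibition above the screen-wide mean inhibition plus 3 SD, cut at about 18% in these data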;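 note: plate controls were DMSO wells for no effect and Y-27632 control wells after no-enzyme background subtraction for full effect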
PLK1 inh conf: PLK1 (human) kinase inhibition, confirmed | shares compounds with PLK1 kinase inh | recombinant PLK1 kinase, TR-FRET peptide phosphorylation | inhibition, % at 10 µM | 210 tested, 20% active;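 active = inhibition at or above 50% in each of two repeat confirmation tests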;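 note: 0% = DMSO max control and 100% = H-89 kinase-blocked min control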
Plk1 interf: interferes with the Plk1 assay readout, not true inhibition | 210 tested, under 10 active | Plk1 TR-FRET assay interference, compound added post-reaction | inhibition (interference), % at 10 µM | AID 756 | shares compounds with PLK1 kinase inh;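 active = both duplicate runs show 50% or greater inhibition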;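 note: 0% = DMSO max control and 100% = H-89 min control inhibited reaction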
An asterisk follows results filed as active.

`O=C(c1ccco1)N1CCN(c2ncccn2)CC1` gave PLK1 kinase inh 75.8*, Plk1 PBD FP -9.2, PKA inh 3.4, JNK3 blocker -5.5, FAK blocker 2.1, ROCK2 inh -5.2, PLK1 inh conf -15.2 and Plk1 interf -49.2.
Screening CCOC(=O)CSc1nc2ccccc2c(=O)[nH]1 returned PLK1 kinase inh 72.3*, Plk1 PBD FP 1.6, PKA inh 8.0, JNK3 blocker 2.2, FAK blocker -3.1, ROCK2 inh 3.6, PLK1 inh conf -9.0 and Plk1 interf -48.8.
For Cc1ccc2c(c1)C(c1ccccc1)N(C(=O)C(C)C)CC(=O)N2 (stereo not given) the results were PLK1 kinase inh 70.7*, Plk1 PBD FP -16.9, PKA inh 9.3, JNK3 blocker 1.9, FAK blocker -9.3, ROCK2 inh 1.7, PLK1 inh conf -14.7 and Plk1 interf -51.3.
CCN1C/C(=C\c2cccc(C)c2)c2nc3ccccc3c(C(=O)O)c2C1 was read as PLK1 kinase inh -2.9, Plk1 PBD FP 43.2 and FAK blocker 7.7.
`CCc1ccc(-n2nc3ccc(NC(=O)c4ccc5c(c4)OCO5)cc3n2)cc1` gave PLK1 kinase inh -29.6, Plk1 PBD FP -7.1 and FAK blocker -1.1.
For Cc1cccc(C)c1OCC(O)CNC(C)(C)C (stereo not given) the results were PLK1 kinase inh -6.8, Plk1 PBD FP 12.8 and FAK blocker 7.4.
COc1cc(C2C(C(=O)OC(C)C)=C(C)Nc3ncnn32)cc(OC)c1OC (stereo not given) was read as PLK1 kinase inh 81.2*, Plk1 PBD FP -9.0, PKA inh 8.1, JNK3 blocker -0.4, FAK blocker -0.6, ROCK2 inh 5.4, PLK1 inh conf -4.2 and Plk1 interf -48.7.
For CCc1cc(=O)oc2cc(C)c(CN3CCCCC3)c(O)c12 the results were PLK1 kinase inh -18.5, Plk1 PBD FP -6.0, PKA inh 5.0, JNK3 blocker 2.1, FAK blocker 16.0 and ROCK2 inh 8.4.
Screening Cc1ccc(SCC(=O)NNC(=O)C2CCCCC2)cc1 returned PLK1 kinase inh -7.8, Plk1 PBD FP 22.8 and FAK blocker 2.8.
`CC1CCN(CC(O)COc2ccc(F)cc2)CC1` (stereo not given) gave PLK1 kinase inh 74.7*, Plk1 PBD FP 0.5, PKA inh 6.5, JNK3 blocker 2.8, FAK blocker 1.1, ROCK2 inh 3.2, PLK1 inh conf -8.2 and Plk1 interf -58.0.
Screening COC(=O)/C(=C/Nc1ccccc1)[N+](=O)[O-] returned PLK1 kinase inh -20.6, Plk1 PBD FP -2.4 and FAK blocker -1.1.
Screening Cc1nn2c(=O)cc(CSc3nc4ccccc4[nH]3)nc2s1 returned PLK1 kinase inh 74.0*, Plk1 PBD FP -20.3, PKA inh -4.3, JNK3 blocker -5.0, FAK blocker -1.1, ROCK2 inh 5.2, PLK1 inh conf -13.1 and Plk1 interf -59.7.
For Cc1nc2c([nH]1)C1(CCN(Cc3ccccc3)CC1)C(C#N)=C(N)O2 the results were PLK1 kinase inh 70.1*, Plk1 PBD FP 0.7, PKA inh 9.5, JNK3 blocker 5.1, FAK blocker 2.5, ROCK2 inh 2.7, PLK1 inh conf 71.9* and Plk1 interf -55.5.
Cc1cc(NC(=O)CSc2ccccc2)no1 was read as PLK1 kinase inh -1.8, Plk1 PBD FP 23.6, PKA inh 5.5, JNK3 blocker 0.5, FAK blocker 0.9 and ROCK2 inh 0.2.
`CCOC(=O)CSc1nc(CC)nc2ccccc12` gave PKA inh 5.6, JNK3 blocker 15.2 and ROCK2 inh 5.7.
Screening COc1ccc(-c2nn3c(-c4ccccc4)nnc3s2)cc1 returned PLK1 kinase inh -12.0, Plk1 PBD FP -5.2, PKA inh 4.6, JNK3 blocker -1.8, FAK blocker 0.7 and ROCK2 inh 7.1.
OCCN1CCN(c2ncnc3ccc(Br)cc23)CC1 was read as PLK1 kinase inh 79.3*, Plk1 PBD FP -10.9, PKA inh 9.0, JNK3 blocker 5.5, FAK blocker 4.0, ROCK2 inh 1.2, PLK1 inh conf 14.7 and Plk1 interf -41.1.
Screening Cc1ccc(N(C)C(=O)N2CCN(S(=O)(=O)c3ccc(C)cc3)CC2)cc1 returned PLK1 kinase inh 72.4*, Plk1 PBD FP 2.4, PKA inh 4.4, JNK3 blocker 0.5, FAK blocker 3.3, ROCK2 inh 7.8, PLK1 inh conf 3.0 and Plk1 interf -49.9.
For COC(=O)c1[nH]c2ccc(Cl)cc2c1NC(=O)CN1CCC(C(N)=O)CC1 the results were PLK1 kinase inh 71.9*, Plk1 PBD FP 2.0, PKA inh 9.0, JNK3 blocker 3.7, FAK blocker 1.1, ROCK2 inh 4.4, PLK1 inh conf -10.2 and Plk1 interf -47.7.
CC1CCN(CC(O)COc2cccc(F)c2)CC1 (stereo not given) was read as PLK1 kinase inh 74.2*, Plk1 PBD FP 7.1, PKA inh 5.1, JNK3 blocker 1.8, FAK blocker 2.5, ROCK2 inh 7.6, PLK1 inh conf -2.1 and Plk1 interf -55.2.
For O=C(Nc1ncc2c(n1)-c1ccccc1CC2)c1ccc(Cl)cc1 the results were PLK1 kinase inh 122.6*, Plk1 PBD FP -9.7, FAK blocker 11.5, PLK1 inh conf 12.2 and Plk1 interf -45.5.
`CC1(C)Cc2c(sc3nn[nH]c(=O)c23)CO1` gave PLK1 kinase inh -5.0, Plk1 PBD FP 13.7, PKA inh 4.9, JNK3 blocker 8.2, FAK blocker 0.9 and ROCK2 inh 3.6.
For COc1cc(/C=C(\C#N)c2[nH]nc(N)c2C#N)cc(OC)c1O the results were PLK1 kinase inh 77.9*, Plk1 PBD FP -17.9, FAK blocker 4.2, PLK1 inh conf 65.6* and Plk1 interf -47.9.
`CCCCOC(=O)Cn1c(=N)n(CCN2CCOCC2)c2ccccc21` gave PLK1 kinase inh -9.5, Plk1 PBD FP 46.3, PKA inh 4.1 and FAK blocker -0.3.
For O=C(Nc1ccccc1N1CCCC1)c1ccco1 the results were PLK1 kinase inh -9.2, Plk1 PBD FP -7.0, PKA inh 8.5, JNK3 blocker -10.6, FAK blocker 2.0 and ROCK2 inh 4.8.
For CN(C)C=C1C(=O)c2ccccc2C1=O the results were PLK1 kinase inh -16.1, Plk1 PBD FP -14.4, PKA inh 1.4, JNK3 blocker -1.2, FAK blocker 1.1 and ROCK2 inh -11.1.
For O=C(CCc1ccccc1)N1CCN(CCO)CC1 the results were PLK1 kinase inh 74.3*, Plk1 PBD FP 20.7, PKA inh 6.9, JNK3 blocker -0.8, FAK blocker -5.8, ROCK2 inh 1.5, PLK1 inh conf -10.4 and Plk1 interf -48.0.

High-throughput results as filed in PubChem BioAssay.
